In the library only some 21% were active in any assay of this set; here they are far more common.
Cycloheximide cs: affects cycloheximide protein synthesis inhibition readout, counter-screen | 12% of 300,000 active | max response, % | AID 2314 | cell reporter, cycloheximide protein synthesis inhibition counterscreen; in the data active means max response mostly above about 13%, no sharp cut-off; inactive means mostly below about 14%; further: read at 38.3 µM for the half of the compounds with a filed dose; 0% is about no effect
NS1 function inh: inhibitors of influenza NS1 protein function. AID 2326. 0.4% of 270,000 active. Potency, µM (titrated, usually from 46.1 µM), without a hit: at the top dose activity, positive = more growth; calls by dose curve; further: potency means the concentration at half of the fitted maximal effect; actives are rising curves; nearly all actives have a fitted effect of over 50% in size
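Compounds were scored for reversing the slow growth caused by influenza A NS1 in S. cerevisiae, measured by optical density at 600 nm. Assay medium contained 2% galactose at pH 6.0; NS1-free yeast of the same strain were the positive control.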
Shiga inhibitor: inhibitors of Shiga toxin in Vero cells; Vero cells, Shiga toxin protein synthesis inhibition reporter; inhibition, % at 38.7 µM; 9.2% of 290,000 active; AID 2315; in the data active means inhibition mostly above about 28%, no sharp cut-off; inactive means mostly below about 43%; further: 0% is about no effect
Pf growth 96h: P. falciparum growth inhibition at 96 hour, primary screen for plastid delayed-death inhibitors. AID 504834. 6.9% of 320,000 active. P. falciparum luciferase reporter growth, 96 h. Potency, µM (highest dose often 28.7 µM), without a hit: at the highest dose activity change, negative = inhibition, actives largely listed as inhibitors; further: potency means the concentration at half of the fitted maximal effect; on the % scale 0 is the no-effect control and ±100 the full control effect
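Delayed-death screen, second-generation endpoint: infected erythrocytes, 2% hematocrit, 0.05% parasitemia final; 96 hours at 37 C, 5% CO2; luciferase detection reagent; luminescence decrease equals reduced growth.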
Pf growth 48h: P. falciparum growth inhibition at 48 hours (one generation); P. falciparum luciferase growth in erythrocytes, 48 h; Potency, µM (titrated, usually from 28.7 µM), for inactives: at the top dose activity change, negative = inhibition, hits mostly inhibitors; 5.9% of 310,000 active; AID 504832; further: potency means the concentration at half of the fitted maximal effect; on the % scale 0 is the no-effect control and ±100 the full control effect
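Parasite viability was followed by luminescence of a genomically integrated firefly luciferase. Cultures held 0.1% parasitemia at 2% hematocrit (final), incubated under 5% CO2 at 37 C.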
* = called active by the depositor; u = inconclusive; x = no result given; [ ] = dose if it differs, or a comment. Unless noted, the call rests on the fitted dose curve; in most records, active means well fitted inhibition curve with a large enough effect; inconclusive means small, poorly fitted or top-dose-only effect, or another doubt; inactive means no such curve, though single readings can be large or run the other way.

SMILES	Cycloheximide cs	NS1 function inh	Shiga inhibitor	Pf growth 96h	Pf growth 48h
COc1ccc(OC)c(C2CC(=O)N3CN(c4ccc(C)c(Cl)c4)CSC3=C2C#N)c1 (configuration not stated)	-5	-3%	-4	u	x
O=C1CC[C@@H](OCc2ccccc2)CCN1CC[C@H](Sc1ccccc1)c1ccccc1	11*	-14%	15	0%	u
Cc1ccc(-n2c(SCC(=O)N3CC(=O)Nc4ccccc43)nc3ccccc3c2=O)cc1C	6	u	11	8.3µM*	10µM*
Cc1cc(C(=O)OC(C(=O)Nc2cccc(C(F)(F)F)c2)c2ccccc2)c(C)o1 (configuration not stated)	8	5%	-5	5.2µM*	9.3µM*
CSc1ccc(/C=N/Nc2nc(C)cc(=O)[nH]2)cc1	11	-3%	29	10%	40%
CCn1nc(C)c(CN2CCN(Cc3cccc(OC)c3)C(CCO)C2)c1C (configuration not stated)	4	4%	-11	12µM*	-3%
O=C(COc1ccccc1)Nc1nc(-c2ccncc2)cs1	0	11%	-7	u	u
CC(C)C(=O)Nc1sc2c(c1C(N)=O)CCN(Cc1ccccc1)C2	-1	0%	-2	62%	29%
CCOc1ccc(NC(=O)Nc2ccc(Cc3ccncc3)cc2)cc1	-5	-6%	-26	u	u
CC(=O)c1nc2ccccc2n1S(=O)(=O)c1ccc(Cl)cc1	-2	2%	-4	12µM*	6%
O=C(N[C@H]1CCCCNC1=O)c1cc(COc2ccc(F)cc2F)on1	19*	4%	9	-23%	36%
O=C(NCc1ccc(F)cc1)C1CCCN(S(=O)(=O)c2ccc(-n3cnnn3)cc2)C1 (configuration not stated)	-5	-3%	3	-2%	9%
O=C1CCCC(=O)N1c1ccc(F)cc1	-3	2%	-10	43%	-9%
CC/C(Cc1ccccc1)=N/NC(=O)CNC(=O)c1ccc(Cl)cc1Cl	-2	15%	-6	37%	-12%
CCOc1ccc(Cc2nnc(SCC(=O)Nc3c(C)cccc3C)[nH]c2=O)cc1	x	x	x	-2%	1%
COC(=O)/C=c1/sc2nc3ccccc3n2c1=O	6	-90%	-12	u	u
CC(=O)C1=NN(c2ccccc2)C(c2cccs2)N1c1ccc(N(C)C)cc1 (configuration not stated)	15	-4%	15	2.1µM*	x
COc1ccc(Cl)cc1NC(=O)c1noc(C)c1[N+](=O)[O-]	2	-19%	7	-25%	7%
Cc1nn(CCCC(=O)NCCc2ccccc2)c(=O)c2nn(-c3ccccc3)c(C)c12	3	-18%	5	u	-19%
CCCCC(=O)Nc1ccc(C(=O)NNC(=O)CCc2ccccc2)cc1	7	-3%	12	32%	0%
CC[C@@]1(O)CC2CN(CCc3c([nH]c4ccccc34)[C@](C(=O)OC)(c3cc4c(cc3OC)N(C)C3[C@@](O)(C(=O)OC)C(OC(C)=O)[C@]5(CC)C=CCN6CC[C@@]43C65)C2)C1 (some centres not stated)	x	x	x	0.54µM*	0.76µM*
CCCOc1ccc(S(=O)(=O)N2CCOCC2)cc1[N+](=O)[O-]	-9	x	-10	-22%	-1%
Cc1ccc(-c2nc(CS(=O)CC(=O)NCCCc3ccccc3)c(C)o2)cc1 (configuration not stated)	22*	12%	2	u	2%
Cc1ccc(SC[C@H](Cc2ccccc2)N2CC[C@@H](NC(=O)OCc3ccccc3)CCC2=O)cc1	2	-6%	-10	8.3µM*	u
CCN1CCN(c2ccc([N+](=O)[O-])c(Sc3nc4ccccc4[nH]3)c2)CC1	1	0%	-23	2.6µM*	u
SMILES	Cycloheximide cs	NS1 function inh	Shiga inhibitor	Pf growth 96h	Pf growth 48h
NC(=O)Nc1sc(-c2ccc(F)cc2)cc1C(N)=O	17*	x	4	x	x
N#CC1=C(N)Oc2c(ccc3ccccc23)C1c1cccs1 (configuration not stated)	23*	-4%	48*	8.3µM*	x
N#Cc1ccc(NC(=O)C2=COCCO2)cc1	x	x	x	173%	120%
COc1ccc(OC)c(NC(=O)c2ccno2)c1	17	x	46	19%	25%
Cc1ccc(N(C)C2=NC(=O)CS2)cc1Cl	-2	3%	x	u	2.1µM*
Nc1cc(C(=O)OCC(=O)Nc2ccc(N3CCOCC3)cc2)ccc1Cl	x	x	x	-26%	-8%
CN(Cc1cnc2nc(N)nc(N)c2n1)c1ccc(C(=O)N[C@@H](CCC(=O)O)C(=O)O)cc1	x	-7%	x	1.7µM*	0.043µM*
Cc1ccc(-c2nc3cc(NC(=O)C(C)C)ccc3o2)cc1	73*	-1%	95*	15%	44%

Assay outcomes deposited in PubChem by National Center for Advancing Translational Sciences (NCATS).
